Compounds with a hit are over-represented: about 3.1% of the library has one in this group of screens.
Peg3 prom inh: inhibitors of Peg3 promoter. inhibition, % at 20 µM. HeLa PEG-Prom luciferase reporter, luminescence, overnight. 360,000 compounds, 1.7% hits;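 active means inhibition of at least 50% at 20 µM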
HIF-2a block: inhibitors of HIF-2a; 786-0 RCC cells HIF-2a reporter, luciferase luminescence, overnight; inhibition, % at 18.8 µM; 360,000 compounds, 0.72% hits;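 active means inhibition of the luminescence signal of 40% or more relative to plate controls, in a single-dose primary screen at 18.75 µM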
CF NFkB inh: cystic fibrosis NF-kB activation inhibition; KKLEB NF-kB-GFP reporter, PAF-induced, GFP fluorescence overnight; inhibition, % at 5 µM; 360,000 compounds, 0.86% hits; AID 588850;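 active means at least 50% inhibition at 5 µM, scaled per plate between neutral and stimulator controls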;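 further: PAF is a Pseudomonas aeruginosa culture filtrate used as stimulus; plate controls were PAF-stimulated DMSO wells for no effect and unstimulated DMSO wells for full effect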
MITF TRPM1 inh: inhibitors of MITF-driven TRPM1 promoter in melanoma cells | inhibition, % at 12.5 µM | 330,000 compounds, 0.83% hits | SK-MEL-5 TRPM1 promoter luciferase, 24 h | AID 488899;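 active means mean inhibition across replicates of 60% or more, whatever share of single replicates reaches that level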
KKLEB tox: counter-screen for CF NF-kB inhibitors: cytotoxicity. activity change (cytotoxicity), % at 5 µM. KKLEB CF airway cells viability, ATPlite luminescence, overnight; active compounds read low; cells stimulated with P. aeruginosa culture filtrate. 360,000 compounds, 0.36% hits. AID 602141;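 active means corrected activity change at or below -50% at 5 µM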
ABHD5-PLIN5 inh: blocks binding of human ABHD5 to perilipin-5. Split G. princeps luciferase complementation, luminescence, 4 h. inhibition, % at 4 µM. 360,000 compounds, 0.78% hits. AID 602281;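 active means inhibition above the mean inhibition across every tested compound plus 3 SD, cut at about 22% in these data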;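 further: 0% = DMSO only wells and the 100% control is not disclosed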
Target sequence (Q00G26 whole entry, looked up): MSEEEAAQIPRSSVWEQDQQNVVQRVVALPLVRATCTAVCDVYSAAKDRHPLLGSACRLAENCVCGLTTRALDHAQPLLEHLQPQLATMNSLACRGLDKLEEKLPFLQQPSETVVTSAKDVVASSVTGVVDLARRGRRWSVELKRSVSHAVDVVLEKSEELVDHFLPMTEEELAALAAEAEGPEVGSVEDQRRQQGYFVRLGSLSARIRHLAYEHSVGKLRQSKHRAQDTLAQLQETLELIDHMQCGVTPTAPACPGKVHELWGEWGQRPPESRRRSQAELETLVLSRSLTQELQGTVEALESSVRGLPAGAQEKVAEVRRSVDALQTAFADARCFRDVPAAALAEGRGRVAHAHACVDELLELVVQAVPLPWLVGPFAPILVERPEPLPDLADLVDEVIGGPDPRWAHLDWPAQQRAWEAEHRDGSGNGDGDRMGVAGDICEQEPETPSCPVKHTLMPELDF
Target sequence (Q8WTS1 whole entry, looked up): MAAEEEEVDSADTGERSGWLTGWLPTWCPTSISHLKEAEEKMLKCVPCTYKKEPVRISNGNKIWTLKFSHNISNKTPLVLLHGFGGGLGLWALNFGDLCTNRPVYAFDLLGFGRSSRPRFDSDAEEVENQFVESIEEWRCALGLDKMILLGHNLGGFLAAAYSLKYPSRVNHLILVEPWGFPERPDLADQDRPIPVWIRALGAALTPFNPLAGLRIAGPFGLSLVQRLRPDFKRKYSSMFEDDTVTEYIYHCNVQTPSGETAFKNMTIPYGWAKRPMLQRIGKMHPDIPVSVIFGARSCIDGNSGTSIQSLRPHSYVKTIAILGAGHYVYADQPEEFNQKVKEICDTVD
ABHD5 PLIN5 conf: confirmation of human ABHD5-PLIN5 interaction inhibitors. shares compounds with ABHD5-PLIN5 inh. inhibition, % at 4 µM. 2,200 compounds, 67% hits. biochemical ABHD5-PLIN5 interaction, luminescence. AID 651612; in the data active means inhibition above about 23%;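 further: 0% = DMSO vehicle wells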
HNF4 counter: counter-screen for ABHD5-PLIN5 inhibitors: HNF4 split-luciferase | AID 651674 | shares compounds with ABHD5-PLIN5 inh | inhibition, % at 4 µM | HNF4 dimerization, luminescence, biochemical | 2,200 compounds, 77% hits;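 active means mean inhibition across replicate wells exceeding the computed hit threshold, cut at about 13% in these data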;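 further: light from luciferase halves that rejoin when HNF4 fusion proteins dimerize; 0% = DMSO only wells and the 100% control is not given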
Mdm2 MdmX conf: confirmation of inhibitors of human Mdm2/MdmX interaction, set 2; shares compounds with HIF-2a block; SaOS-2 split-luciferase Mdm2/MdmX complementation, luminescence; inhibition, % at 8 µM; 740 compounds, 99% hits;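 active means mean inhibition of the luminescence signal across two replicates at or above 26 percent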
HIF-2a conf: HIF-2a inhibition, single concentration confirmation; shares compounds with HIF-2a block; 786-0 RCC cells, HIF-2a luciferase reporter luminescence, overnight; inhibition, % at 18.8 µM; 1,800 compounds, 56% hits;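 active means mean inhibition across four replicates of at least 40 percent at the single tested concentration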
HIF-1a cs: counter-screen for HIF-2a inhibitors: HIF-1a inhibition in MiaPaCa-2 cells; shares compounds with HIF-2a block; MiaPaCa-2 HIF-1a luciferase reporter, desferoxamine, overnight; inhibition, % at 18.8 µM; 1,800 compounds, 72% hits;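 active means mean inhibition of the reporter signal across four replicates at the single tested dose of 50% or more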
The depositor's hits bear a star; . = no result given.

SMILES	Peg3 prom inh	HIF-2a block	CF NFkB inh	MITF TRPM1 inh	KKLEB tox	ABHD5-PLIN5 inh	ABHD5 PLIN5 conf	HNF4 counter	HIF-2a conf	HIF-1a cs	others
C=CCSc1nc2ccccc2n1C(=O)/C=C/c1cc(OC)c(OC)c(OC)c1	98*	83*	91*	87*	-14	43*	88*	72*	88*	106*
CCCC1=C(C(=O)OCC)C(c2ccco2)C(C#N)=C(N)O1 (stereo not given)	3	18	-4	-4	-6	2	.	.	.	.
COc1ccc(/C=C2\SC(=O)N(CC(=O)Nc3cccnc3)C2=O)cc1OC	8	17	-16	-5	3	-2	.	.	.	.
O=C(NCc1cccnc1)/C(=C\c1ccc(-c2ccc(Cl)c(Cl)c2)o1)S(=O)(=O)c1ccccc1	102*	97*	99*	90*	-98*	77*	101*	97*	99*	106*
C=C(CN(C)C)C(=O)c1ccc(OC2OC(COC(C)=O)C(OC(C)=O)C(OC(C)=O)C2OC(C)=O)cc1 (stereo not given)	100*	89*	60*	115*	-28	39*	99*	106*	96*	105*
COC(=O)[C@@]1(Cc2ccc(OC)cc2)[C@@H]2C(=CC(=O)[C@H]2CC(=O)C(=O)N2CCCC2)CN1C(=O)c1ccccc1	16	77*	28	40	-5	33*	63*	49*	69*	84*
CC(=O)/C(=C/c1ccccc1)C(=O)Nc1ccccc1C	73*	92*	26	44	-12	39*	86*	71*	88*	103*
COc1c(-c2ccccc2)oc2c(ccc3occc32)c1=O	11	2	-18	-10	7	2	.	.	.	.
Cc1ccc2cc(CN(CCCN(C)C)C(=O)NCc3ccccc3)c(=O)[nH]c2c1C	15	3	7	1	-9	9	.	.	.	.
C=C1C(=O)[C@]23C[C@H]1CCC2[C@]1(C)CCC[C@@](C)(C(=O)O)C1C[C@@H]3O (stereo not given in full)	99*	88*	93*	.	-83*	51*	46*	102*	91*	104*
O=C(O)C1CCCN(S(=O)(=O)c2ccccc2)C1 (stereo not given)	-11	13	-1	-18	6	-1	.	.	.	.
Cc1ccc(Cl)cc1NC(=S)NN	15	24	-14	-2	15	-12	.	.	.	.
COc1ccccc1C(C[N+](=O)[O-])c1c(N)n(C)c(=O)n(C)c1=O (stereo not given)	104*	74*	48	.	-9	39*	33*	65*	56*	-3
CC1(c2ccc(OCC(N)=O)cc2)NC(=O)NC1=O (stereo not given)	9	11	-17	6	8	10	.	.	.	.
CCCC(=O)NC(=S)Nc1ccc(NC(=O)C(C)C)c(OC)c1	3	4	-4	6	9	7	.	.	.	.
CCc1nnc(NC(=O)c2nc(S(=O)(=O)Cc3cccc(C)c3)ncc2Cl)s1	109*	85*	90*	76*	-90*	33*	82*	49*	.	.	Mdm2 MdmX conf=103*
CNC1=C([N+](=O)[O-])CC([N+](=O)[O-])=C(N2CCNCC2)N1C	14	16	-17	-1	22	3	.	.	.	.
COc1ccc(CNC(=O)CC[C@H]2O[C@@H](n3cc(C)c(=O)[nH]c3=O)C[C@@H]2O)cc1	-2	10	2	.	11	2	.	.	.	.
Cc1cc(/C=C2\NC(=O)NC2=O)c(C)n1-c1ccc(N2CCOCC2)cc1	-9	0	-4	3	17	9	.	.	.	.
Cc1cccc(/C=C/C(=O)c2ccc([N+](=O)[O-])o2)c1	101*	14	90*	.	-35	77*	104*	108*	.	.	Mdm2 MdmX conf=103*
COc1ccc(Oc2ccc(/C=C/C(=O)c3ccc(O)cc3)cc2[N+](=O)[O-])cc1	108*	91*	35	81*	-20	28*	80*	65*	37	104*
O=C(CCS(=O)(=O)c1ccc(F)cc1)Nc1nc(-c2ccccn2)cs1	8	6	10	42	3	-1	.	.	.	.
CCN(CC)Cc1c(O)ccc2c1O/C(=C\C=C\c1ccccc1)C2=O	82*	66*	22	81*	4	42*	20	20*	.	.	Mdm2 MdmX conf=14
CCS(=O)(=O)c1ncc(Cl)c(C(=O)Nc2ccc(C)cc2)n1	101*	92*	92*	70*	-86*	48*	72*	78*	97*	72*	Mdm2 MdmX conf=101*
CC(C)C(=O)N[C@@H]1c2ccccc2CC[C@@H]1OCc1ccccc1	-11	12	16	0	1	-14	.	.	.	.
O=C1C=CC(=O)N1c1cccc(-c2ccccc2)c1	109*	76*	8	-10	5	28*	51*	94*	68*	40
O=C(/C=C/c1ccc(F)cc1)c1ccccc1Br	104*	59*	57*	-22	-37	56*	96*	88*	43*	106*
O=C1Nc2ccccc2/C1=C/C(=O)c1cccs1	39	54*	35	44	-20	32*	57*	94*	37	42
C#CCN(C[C@@H]1[C@@H](OC(=O)NCC2CCCCC2)[C@@H](OC(=O)NCC2CCCCC2)Cn2c(=O)ccc(=O)n21)S(=O)(=O)c1ccc(C)cc1	106*	97*	106*	.	-97*	42*	57*	18*	99*	107*
O=C(Nc1ccc(N2CCN(C(=O)c3cccs3)CC2)cc1)c1ccco1	-23	-28	4	7	8	11	.	.	.	.

Bioassay records (PubChem)
